Results taken from PubChem BioAssay (Tox21).
Results filed as inconclusive are left out. Calls of active or inactive are those of the source. Calls come from the whole dose curve; as a rule, active = well fitted curve in the direction sought with a large enough effect in the repeat runs; inconclusive = weak or mixed curves; inactive = no such curve, though single readings can be large; an effect the other way counts as inactive or inconclusive.

Columns and labels:
[1] = qHTS RealTime-Glo MT Cell Viability Assay in HepG2 cells - 40 hour (AID 1224870); note: nearly all actives have a fitted effect of over 50% in size
In short: (§1)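 Real-time viability: cells seeded at 600 per well together with NanoLuc and cell-permeant prosubstrate, compounds added after 5 h incubation. Luminescence tracked at 0, 8, 16, 24, 32 and 40 h of exposure.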

[2] = A CellTox Green Cytotoxicity Assay to monitor cytotoxicity in HEK293 cells - 40 hour (AID 1224871); note: nearly all actives have a fitted effect of over 45% in size
In short: (§2)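 Cells (HEK293, 600/well) and dye reagent are dispensed together. After 5 h at 37 C, 23 nL compound is pinned in. Plates stay at 37 C for 40 h with fluorescence read at 0h, 8h, 16h, 24h, 32h and 40h.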

[3] = qHTS RealTime-Glo MT Cell Viability Assay in HEK293 cells - 16 hour (AID 1224872); note: top concentration of the series differs between compounds; nearly all actives have a fitted effect of over 50% in size
In short: (§3)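 HEK293 cells were seeded at 600 cells/well together with NanoLuc luciferase and cell-permeant prosubstrate, preincubated 5 h at 37 C/5% CO2, then given compound in DMSO by pintool. Luminescence from viable-cell prosubstrate reduction was read repeatedly over 40 h.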

[4] = qHTS RealTime-Glo MT Cell Viability Assay in HepG2 cells - 8 hour (AID 1224873); note: nearly all actives have a fitted effect of over 55% in size
In short: as §1

[5] = A CellTox Green Cytotoxicity Assay to monitor cytotoxicity in HepG2 cells - 16 hour (AID 1224876); note: nearly all actives have a fitted effect of over 45% in size
In short: (§4)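 Cells and non-lytic dye reagent are dispensed together (600 HepG2 cells/well) and incubated 5 h before DMSO compound transfer. Kinetic fluorescence is then recorded in the same wells during 40 h at 37 C.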

[6] = qHTS RealTime-Glo MT Cell Viability Assay in HepG2 cells - 32 hour (AID 1224877); note: nearly all actives have a fitted effect of over 55% in size
In short: (§5)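 HepG2 cells were seeded at 600 cells/well together with NanoLuc luciferase and a cell-permeant prosubstrate, preincubated 5 h at 37 C/5% CO2, then pin-dosed with compounds in DMSO. Nonlytic luminescence from viable cells was read at each time point.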

[7] = A CellTox Green Cytotoxicity Assay to monitor cytotoxicity in HepG2 cells - 24 hour (AID 1224878); note: nearly all actives have a fitted effect of over 45% in size
In short: as §4

[8] = A CellTox Green Cytotoxicity Assay to monitor cytotoxicity in HepG2 cells - 40 hour (AID 1224879); note: nearly all actives have a fitted effect of over 40% in size
In short: as §4

[9] = qHTS RealTime-Glo MT Cell Viability Assay in HEK293 cells - 0 hour (AID 1224880); note: top concentration of the series differs between compounds; nearly all actives have a fitted effect of over 45% in size
In short: (§6)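 Real-time viability in HEK293: signal arises when living cells convert a prosubstrate for NanoLuc in the medium, so luminescence tracks viable cell number. Compound (23 nL, DMSO) added 5 h post-seeding; kinetic reads at 0–40 h, 37 C.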

[10] = A CellTox Green Cytotoxicity Assay to monitor cytotoxicity in HEK293 cells - 32 hour (AID 1224881); note: nearly all actives have a fitted effect of over 40% in size
In short: as §2

[11] = A CellTox Green Cytotoxicity Assay to monitor cytotoxicity in HepG2 cells - 0 hour (AID 1224882); note: nearly all actives have a fitted effect of over 35% in size
In short: as §4

[12] = A CellTox Green Cytotoxicity Assay to monitor cytotoxicity in HepG2 cells - 32 hour (AID 1224883); note: nearly all actives have a fitted effect of over 50% in size
In short: as §4

[13] = A CellTox Green Cytotoxicity Assay to monitor cytotoxicity in HEK293 cells - 8 hour (AID 1224884); note: nearly all actives have a fitted effect of over 35% in size
In short: as §2

[14] = qHTS RealTime-Glo MT Cell Viability Assay in HepG2 cells - 16 hour (AID 1224885); note: nearly all actives have a fitted effect of over 50% in size
In short: as §5

[15] = qHTS RealTime-Glo MT Cell Viability Assay in HEK293 cells - 8 hour (AID 1224887)
In short: as §6

[16] = A CellTox Green Cytotoxicity Assay to monitor cytotoxicity in HEK293 cells - 16 hour (AID 1224888); note: nearly all actives have a fitted effect of over 35% in size
In short: as §2

[17] = qHTS RealTime-Glo MT Cell Viability Assay in HepG2 cells - 0 hour (AID 1224889); note: nearly all actives have a fitted effect of over 50% in size
In short: as §5

[18] = qHTS RealTime-Glo MT Cell Viability Assay in HEK293 cells - 40 hour (AID 1224874); conditions: RealTime-Glo luminescence; max response: hits give low values; note: nearly all actives have a fitted effect of over 50% in size
In short: as §6

[19] = A CellTox Green Cytotoxicity Assay to monitor cytotoxicity in HEK293 cells - 24 hour (AID 1224875)
In short: as §2

[20] = qHTS RealTime-Glo MT Cell Viability Assay in HEK293 cells - 24 hour (AID 1224886)
In short: as §3
% is set by controls: 0 for no effect and ±100 for the full control effect.

OC[C@]1(O)OC[C@@H](O)[C@H](O)[C@@H]1O
inactive: Potency [1] | Potency [2] | Potency [3] | Potency [4] | Potency [5] | Potency [6] | Potency [7] | Potency [8] | Potency [9] | Potency [10] | Potency [11] | Potency [12] | Potency [13] | Potency [14] | Potency [15] | Potency [16] | Potency [17]

Cc1nc2c([nH]1)c(=O)n(C)c(=O)n2Cc1ccco1
inactive: Potency [1] | Potency [2] | Potency [3] | max response [18] 1.42% | Potency [19] | Potency [5] | Potency [6] | Potency [7] | Potency [8] | Potency [9] | Potency [10] | Potency [11] | Potency [12] | Potency [13] | Potency [20] | Potency [15] | Potency [16] | Potency [17]

CC(C(=O)O)c1ccc(CC2CCCC2=O)cc1 (stereo unspecified)
inactive: Potency [1] | Potency [2] | Potency [3] | Potency [4] | max response [18] -1.24% | Potency [5] | Potency [7] | Potency [8] | Potency [9] | Potency [10] | Potency [11] | Potency [12] | Potency [13] | Potency [14] | Potency [20] | Potency [15] | Potency [16] | Potency [17]

OCCCC1CCCCC1
inactive: Potency [1] | Potency [2] | Potency [3] | Potency [4] | Potency [5] | Potency [7] | Potency [8] | Potency [9] | Potency [11] | Potency [12] | Potency [13] | Potency [14] | Potency [15] | Potency [16] | Potency [17]

COc1ccccc1OCC(O)CN1CCN(CC(=O)Nc2c(C)cccc2C)CC1 (stereo unspecified)
inactive: Potency [1] | Potency [2] | Potency [3] | Potency [4] | Potency [19] | Potency [5] | Potency [6] | Potency [7] | Potency [8] | Potency [9] | Potency [10] | Potency [11] | Potency [12] | Potency [13] | Potency [14] | Potency [20] | Potency [15] | Potency [16] | Potency [17]

CCCCCCCCCCCCCCCCC
inactive: Potency [1] | Potency [2] | Potency [3] | max response [18] 5.06% | Potency [19] | Potency [5] | Potency [6] | Potency [7] | Potency [8] | Potency [9] | Potency [10] | Potency [11] | Potency [12] | Potency [13] | Potency [14] | Potency [20] | Potency [15] | Potency [16] | Potency [17]

CCCc1cc(C(N)=S)ccn1
inactive: Potency [1] | Potency [2] | Potency [3] | Potency [4] | Potency [19] | Potency [5] | Potency [6] | Potency [7] | Potency [8] | Potency [9] | Potency [10] | Potency [11] | Potency [12] | Potency [13] | Potency [14] | Potency [15] | Potency [16] | Potency [17]

Nc1c2c(nc3ccccc13)CCCC2O (stereo unspecified)
inactive: Potency [1] | Potency [2] | Potency [3] | Potency [4] | Potency [19] | Potency [5] | Potency [6] | Potency [7] | Potency [8] | Potency [9] | Potency [11] | Potency [12] | Potency [13] | Potency [14] | Potency [20] | Potency [15] | Potency [16] | Potency [17]

COC(C)(C)CCCC(C)CC=O (stereo unspecified)
inactive: Potency [1] | Potency [2] | Potency [3] | max response [18] 3.83% | Potency [19] | Potency [5] | Potency [6] | Potency [7] | Potency [8] | Potency [9] | Potency [10] | Potency [11] | Potency [12] | Potency [13] | Potency [14] | Potency [20] | Potency [15] | Potency [16] | Potency [17]

COC(=O)NN
inactive: Potency [1] | Potency [2] | Potency [3] | Potency [4] | Potency [19] | Potency [5] | Potency [6] | Potency [8] | Potency [9] | Potency [10] | Potency [11] | Potency [12] | Potency [13] | Potency [14] | Potency [20] | Potency [15] | Potency [16] | Potency [17]

COC(=O)c1cc(C(=O)OC)cc(S(=O)(=O)O)c1
inactive: Potency [1] | Potency [2] | Potency [3] | Potency [4] | Potency [19] | Potency [5] | Potency [6] | Potency [7] | Potency [8] | Potency [9] | Potency [10] | Potency [11] | Potency [12] | Potency [13] | Potency [14] | Potency [20] | Potency [15] | Potency [16] | Potency [17]

CN1CC(=O)NC1=N
inactive: Potency [1] | Potency [2] | Potency [3] | Potency [4] | Potency [5] | Potency [7] | Potency [8] | Potency [9] | Potency [10] | Potency [11] | Potency [12] | Potency [13] | Potency [14] | Potency [15] | Potency [16] | Potency [17]

O=C[C@H](O)[C@@H](O)[C@H](O)[C@H](O)CO
inactive: Potency [1] | Potency [2] | Potency [3] | Potency [4] | max response [18] 17.2% | Potency [5] | Potency [7] | Potency [8] | Potency [9] | Potency [10] | Potency [11] | Potency [12] | Potency [13] | Potency [14] | Potency [15] | Potency [16] | Potency [17]
